# NS1 function inh: qHTS Assay for Inhibitors of Influenza NS1 Protein Function | Potency, µM (highest dose often 46.1 µM) | 0.4% of 270,000 active | AID 2326, 2010; calls by dose curve; also: actives are rising curves; nearly all actives have a fitted effect of over 50% in size
#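 Growth recovery, yeast-based: influenza A NS1 expressed in S. cerevisiae causes slow growth, and suppressors are detected by OD600. The parent strain without NS1 is used as positive control.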
# Shiga inhibitor: A qHTS for Small Molecule Inhibitors of Shiga Toxin. 9.2% of 290,000 active. Vero cells, Shiga toxin protein synthesis inhibition reporter. inhibition, % at 38.7 µM; in the data active = inhibition mostly above about 28%, no sharp cut-off; inactive = mostly below about 43%
# Pf growth 48h: Primary qHTS for delayed death inhibitors of the malarial parasite plastid, 48 hour incubation | P. falciparum luciferase growth in erythrocytes, 48 h | AID 504832, 2011 | 5.9% of 310,000 active | Potency, µM (series often up to 28.7 µM), actives largely listed as inhibitors
#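 Parasite viability was followed by luminescence of a genomically integrated firefly luciferase. Cultures held 0.1% parasitemia at 2% hematocrit (final), incubated under 5% CO2 at 37 C.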
# Pf growth 96h: Primary qHTS for delayed death inhibitors of the malarial parasite plastid, 96 hour incubation. 6.9% of 320,000 active. Potency, µM (titrated, usually from 28.7 µM), usual class: inhibitors. P. falciparum luciferase reporter growth, 96 h
#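 Plates of compound plus infected erythrocytes (2% hematocrit, 0.05% parasitemia final) incubate 96 hours, 37 C, 5% CO2. Detection reagent added; reduced luminescence from the parasites' luciferase reporter flags inhibition.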
# Cycloheximide cs: Cycloheximide Counterscreen for Small Molecule Inhibitors of Shiga Toxin; cell reporter, cycloheximide protein synthesis inhibition counterscreen; max response, %; 12% of 300,000 active; in the data active = max response mostly above about 13%, no sharp cut-off; inactive = mostly below about 14%; also: read at 38.3 µM for the half of the compounds with a filed dose
# Numbers stand for hits; i = inactive; ? = inconclusive; nt = no result given; [ ] = another dose, or the depositor's remark. The list is not random: actives were taken first. Their share in the collection is about 21%. Unless noted, calls follow the shape of the dose curve; as a rule, active = well fitted inhibition curve with a large enough effect; inconclusive = small, poorly fitted or top-dose-only effect, or another doubt; inactive = no such curve, though single readings can be large or run the other way.
SMILES,NS1 function inh,Shiga inhibitor,Pf growth 48h,Pf growth 96h,Cycloheximide cs
O=C(NC1CCCc2ccccc21)C1CCC(CNc2c(N3CCOCC3)c(=O)c2=O)CC1 (stereo unspecified),i,i,i,10.4µM,i
COc1ccc(C(=O)Nc2nc3ccc4nc(C)sc4c3s2)cc1,i,i,i,i,i
Nc1ccc(-c2nc3ccc(N)cc3s2)cc1,i,i,i,i,13.7
C/C(=N\NC(=O)c1cccc(Cl)c1)C1C(=O)c2ccccc2C1=O,i,73.4,i,?,52.4
N#Cc1ccc(C(=O)Nc2cccc(NC(=O)c3ccco3)c2)c(F)c1,i,i,?,i,i
CC(CN1CCN(C/C=C/c2ccccc2)CC1)c1ccccc1 (stereo unspecified),i,nt,i,i,i
COc1cccc(-n2cc(C(=O)NC(C)C)c3ccccc3c2=O)c1,i,i,i,1.31µM,i
O=C1c2cccc3cccc(c23)C(=O)N1CC1CCN(CC(O)COCc2ccc3c(c2)OCO3)CC1 (stereo unspecified),i,i,9.28µM,?,i
CN(C)c1cccc(C(=O)N(C)C2CCCN(Cc3ccccc3F)C2)c1 (stereo unspecified),i,i,?,4.15µM,i
COc1ccc(CNC(=O)c2ccc[nH]2)cc1,i,i,i,i,i
CC/C(=N\NC(=O)c1ccc(N2CCCC2=O)cc1)c1ccccc1,i,i,i,?,i
CCOC(=O)c1ccc(Nc2cc(C)nc(-c3ccccc3)n2)cc1,i,i,10.4µM,i,i
Clc1ccc2c(c1)C(C1=NCCN1)c1ccccc1CS2 (stereo unspecified),i,i,?,i,i
O=C(Cc1ccc(Br)cc1)N1CCCC1,i,i,i,i,i
O=C(COC(=O)/C=C/c1ccco1)Nc1cccc([N+](=O)[O-])c1,i,i,i,i,i
COc1c(OC)c(O)c2c(=O)cc(-c3c(O)cccc3O)oc2c1OC,?,i,?,?,17.5
CCOC(=O)Cc1csc(NC(=O)CSc2nnc(C(C)C)n2C)n1,i,i,i,i,i
CCNc1nc(Cl)nc(NNC(=O)C(C)Oc2ccccc2)n1 (stereo unspecified),i,i,i,?,i
O=C(COc1ccc(F)cc1)N(c1ccccn1)C1CCCCC1,i,i,i,i,i
Fc1ccccc1COc1ccc(Br)cc1CNCc1ccncc1,i,i,nt,11.7µM,i
COc1ccc(/C=N/NC(=O)c2ccc(O)cc2)cc1CN1CCCc2ccccc21,?,i,?,2.3µM,i
C/C(CC(=O)Nc1ccc(N(C)C)cc1)=N\NC(=O)c1ccncc1,i,i,i,i,i
COc1ccc(C(C)(C)C)cc1NC(=O)COC(=O)c1nc2nccc(C)n2n1,nt,nt,i,i,nt
CN(C)C1C(=O)C(C(N)=O)=C(O)[C@@]2(O)C(=O)C3=C(O)c4c(O)ccc(Cl)c4[C@@H](O)C3C[C@@H]12 (stereo partly specified),i,nt,nt,nt,nt
Cc1cc(C)nc(N/N=C2/CCSc3ccc(F)cc32)n1,i,i,?,10µM,i
SMILES,NS1 function inh,Shiga inhibitor,Pf growth 48h,Pf growth 96h,Cycloheximide cs
O=C(CCCN1C(=O)/C(=C/c2ccco2)SC1=S)Nc1cccc(C(=O)O)c1,i,i,i,13µM,i
COCCCN1C(=O)c2[nH]nc(-c3ccccc3O)c2C1c1ccc(Cl)cc1 (stereo unspecified),nt,i,?,?,i
O=C(NCCC1=CCCCC1)C1CCN(C(=O)Cc2ccccc2)CC1,i,i,i,i,i
N#C/C(=C\c1c(Cl)cccc1Cl)c1nc2ccccc2[nH]1,i,i,8.28µM,8.28µM,14.1
O=c1cc[nH]c2ccc(OC(F)(F)F)cc12,i,i,i,?,i
CCOC(=O)c1c(C)[nH]c(N=Nc2ccc(OC)cc2)c1C,i,85,i,i,35
CC(OC(=O)c1cccc(-n2cnnn2)c1)C(=O)Nc1ccc(F)cc1Cl (stereo unspecified),nt,nt,i,i,nt
O=S1(=O)C=CC(Nc2ccccc2)C1 (stereo unspecified),i,i,i,i,i
CNC(=O)C1CC(=O)N(c2ccc(C)cc2)C1 (stereo unspecified),i,i,i,i,i
O=C(CN1C(=O)S/C(=C\c2ccc(Cl)cc2)C1=O)NCCCn1ccnc1,i,i,i,?,16.6
O=C(O)c1ccccc1SSc1ccccc1C(=O)O,i,i,i,i,i
CCc1cccc(NC(=O)CCCSc2nc3ccccc3[nH]2)c1,i,i,i,i,i
O=[N+]([O-])c1cccc(-c2ccc(/C=N/Nc3nc(N4CCCCC4)nc(N4CCCCC4)n3)o2)c1,nt,i,2.3µM,i,i
CN(C(=O)COC(=O)C1COc2ccccc2O1)C1(C#N)CCCCC1 (stereo unspecified),nt,nt,i,i,nt
CC(=O)C1=NOC(CNc2ncc(C(F)(F)F)cc2Cl)C1 (stereo unspecified),i,i,i,i,17.2
C/C(CC(C)(C)c1ccccc1)=N\NS(=O)(=O)c1ccccc1,i,i,i,i,i
CCOC(=O)c1c(C)[nH]c(N=Nc2ccccc2Cl)c1C,i,97,?,i,65
O=C(/C=C/c1ccccc1O)c1ccc(Cl)cc1,i,58,i,15µM,41
CCOc1ccc(NC(=O)N(Cc2cn(CC)c3ccccc23)C2CCCCCC2)cc1,nt,72,nt,nt,33
N#CCC(=O)N/N=C/c1ccc(OCc2ccccc2)cc1,i,i,i,i,i
CC(C)C[C@H](NC(=O)[C@@H](O)[C@H](N)Cc1ccccc1)C(=O)O,i,nt,0.76µM,0.67µM,nt
C=CCNC(=S)NNC(=O)c1cc(O)ccc1O,i,i,i,4.65µM,i
Cc1cc(N2CCN(C(=O)c3ccco3)CC2)n2nc(C)c(-c3ccccc3)c2n1,i,i,11.7µM,i,i
N#CCC(=O)N/N=C/c1cc(Br)ccc1OCc1cccc2ccccc12,i,i,13µM,?,i
CC(C)c1cc(C(=O)N/N=C/C=C/c2ccccc2)n[nH]1,i,i,i,i,i
SMILES,NS1 function inh,Shiga inhibitor,Pf growth 48h,Pf growth 96h,Cycloheximide cs
CCOc1ccc(NC(=S)N(CCN2CCOCC2)Cc2ccc3c(c2)CCCN3CC)cc1,nt,i,?,?,i
O=C(O)CC/C(=N\NC(=O)CNC(=O)c1cccc(Cl)c1)c1ccccc1,nt,i,i,i,i
CCCC[N+]12C3C[C@H](C4[C@H](O)[C@]5(C[C@@H]41)c1ccccc1N(C)[C@@H]35)[C@H](CC)[C@H]2O (stereo partly specified),i,i,13µM,?,i
CCC1CCc2sc(C(=O)N3CCCN(C)CC3)cc2C1 (stereo unspecified),i,i,i,i,23.0
Cc1cc(Nc2ccccc2)nc2cc(O)ccc12,i,113.8,0.329µM,i,37.3
Cc1nc2ccccc2c(=O)n1NC(=O)c1cc(Br)ccc1Cl,i,i,i,i,i
COc1ccc(-c2nc3ccccc3c(=O)o2)cc1,i,i,i,i,13
Cc1cccc(CCNC(=O)C2CCC(CNc3c(N4CCCC4)c(=O)c3=O)CC2)c1 (stereo unspecified),i,i,nt,9.28µM,i
CC1(C)CCc2cc(-c3ccnc(=S)[nH]3)ccc2O1,i,53,i,i,42
COc1ccc(NC(=O)c2cc(S(=O)(=O)N3CCCCC3)c[nH]2)cc1,i,i,?,i,i
CCOC(=O)C1(Cc2ccc(OC)cc2)CCN(C(=O)CCn2ccc(C)n2)CC1,i,i,i,?,i

# Compound activity as filed in PubChem BioAssay.
